We go through 59 compounds from the antibiotic and cytotoxicity screens of Wong et al. (2023).

Out of some 39,000 compounds screened, about 3,300 (8.5%) were called active. The sample holds actives, similar compounds and a random draw of the others, so the mix is not that of the screen.

In this assay the test system is HepG2. Kind of assay: cytotoxicity call (relative viability < 0.9). The following applies: 10 µM.
Take `CS(=O)(=O)c1ccc(C(O)C(CO)NC(=O)C(Cl)Cl)cc1` (configuration not stated): the cytotoxicity call is “inactive”.

Regarding `C[C@@H]1CN([C@@H](C)CO)C(=O)c2cc(NC(=O)Cc3ccccc3)ccc2O[C@@H](C)CCCCO[C@@H]1CN(C)S(=O)(=O)c1ccc(Cl)cc1`, the cytotoxicity call is “inactive”.

As for `C[C@@H]1CCCCO[C@H](CN(C)CC2CCCCC2)[C@H](C)CN([C@H](C)CO)C(=O)c2cc(NS(=O)(=O)c3ccccc3)ccc2O1`, the cytotoxicity call was “inactive”.

Regarding `C[C@@H]1CN([C@@H](C)CO)C(=O)CCCn2cc(nn2)CO[C@H]1CN(C)C(=O)Nc1ccc(N2CCCCC2)cc1`, the cytotoxicity call was “inactive”.

As for `Cc1noc(C)c1NC(=O)Nc1ccc2c(c1)C(=O)N([C@H](C)CO)C[C@H](C)[C@H](CN(C)S(=O)(=O)c1ccccc1)O2`, the cytotoxicity call was “inactive”.

Turning to `C/C=C(\C(C)=N\O)c1ccccc1`, the cytotoxicity call is “inactive”.

As for `O=C(CN1CCOCC1)NCC[C@H]1CC[C@H](NS(=O)(=O)c2ccc(F)cc2)[C@H](CO)O1`, the cytotoxicity call was “inactive”.

In the case of `C[C@@H]1CN([C@H](C)CO)C(=O)c2cc(NC(=O)Cc3ccccc3)ccc2O[C@@H]1CN(C)Cc1ccc(-c2ccccc2)cc1`, the cytotoxicity call is “inactive”.

`C[C@H](CO)N1C[C@H](C)[C@H](CN(C)S(=O)(=O)c2ccc(F)cc2)OCCCC[C@H](C)Oc2ccc(NC(=O)NC3CCCCC3)cc2C1=O`: the cytotoxicity call was “active”.

On to `CC(C)NC(=O)Nc1ccc2c(c1)C(=O)N([C@H](C)CO)C[C@@H](C)[C@H](CN(C)Cc1ccc(Oc3ccccc3)cc1)O2`, for which the cytotoxicity call was “inactive”.

Consider `C[C@H](CO)N1C[C@H](C)[C@@H](CN(C)Cc2ccc(Cl)c(Cl)c2)Oc2ccc(NC(=O)Cc3cn(C)c4ccccc34)cc2C1=O`, for which the cytotoxicity call was “inactive”.

On to `CCC(=O)NCc1nn(C)c2c1COCC2`, for which the cytotoxicity call is “inactive”.

`C[C@@H]1CN([C@H](C)CO)C(=O)c2cc(NC(=O)c3ccccc3)ccc2O[C@@H](C)CCCCO[C@H]1CN(C)S(=O)(=O)c1ccccc1`: the cytotoxicity call is “active”.

As to `O=C(/C=C/c1cccc(-c2cn(-c3ccc(C[C@H]4C(=O)O[C@@H](Cc5ccccc5)[C@H]5[C@@H]6C=CCCC=C6CN54)cc3)nn2)c1)NO`, the cytotoxicity call was “inactive”.

As for `COc1ccc(C#Cc2cnc3c(c2)C(=O)N([C@H](C)CO)C[C@H](C)[C@H](CN(C)S(=O)(=O)c2ccc(C#N)cc2)O3)cc1OC`, the cytotoxicity call was “inactive”.

For `C[C@@H]1CN([C@H](C)CO)C(=O)c2cc(NS(=O)(=O)c3ccc(F)cc3)ccc2O[C@H]1CN(C)S(=O)(=O)c1ccccc1`, the cytotoxicity call was “inactive”.

Regarding `NC(=O)c1cc2ccccc2nc1C(N)=O`, the cytotoxicity call is “inactive”.

As to `NCC1CCN(Cc2ccccc2)CC1`, the cytotoxicity call is “inactive”.

`Nc1ccn([C@@H]2O[C@H](CO)[C@@H](O)[C@H]2O)c(=O)n1`: the cytotoxicity call was “inactive”.

Take `CNC[C@@H]1OCCCC[C@@H](C)Oc2ccc(NS(=O)(=O)c3cn(C)cn3)cc2C(=O)N([C@H](C)CO)C[C@@H]1C`: the cytotoxicity call is “inactive”.

Turning to `CS(=O)(=O)CCNCc1nc(-c2ccc3ncnc(Nc4ccc(OCc5cccc(F)c5)c(Cl)c4)c3c2)cs1`, the cytotoxicity call is “inactive”.

For the compound `O=C(OCc1ccccc1)c1ccccc1`, the cytotoxicity call is “active”.

Consider `CCCOc1ccc(S(=O)(=O)NCC[C@@H]2CCCN2C)cc1-c1nc2c(CCC)nn(C)c2c(=O)[nH]1`, for which the cytotoxicity call is “inactive”.

In the case of `O=C(O)[C@]1(O)C[C@H](O)[C@@H](O)[C@@H](O)C1`, the cytotoxicity call is “inactive”.

For `C[C@H]1CCCCO[C@@H](CN(C)S(=O)(=O)c2ccc(Cl)cc2)[C@@H](C)CN([C@@H](C)CO)C(=O)c2cc(NS(=O)(=O)c3ccc(F)cc3)ccc2O1`, the cytotoxicity call is “inactive”.

For `COc1ccc(NC(=O)Nc2ccc3c(c2)C(=O)N([C@H](C)CO)C[C@H](C)[C@H](CN(C)Cc2ccc(C(F)(F)F)cc2)OCCCC[C@@H](C)O3)cc1`, the cytotoxicity call was “inactive”.

With `C[C@@H]1CN([C@@H](C)CO)C(=O)c2cc(/C=C/c3ccccc3)cnc2O[C@H]1CN(C)C(=O)CN1CCOCC1`, the cytotoxicity call is “inactive”.

In the case of `C[C@H](CO)N1C[C@H](C)[C@H](CN(C)Cc2ccc(C(=O)Nc3ccccc3N)cc2)Oc2c(NC(=O)C3CCCCC3)cccc2C1=O`, the cytotoxicity call was “inactive”.

`C[C@@H]1CN([C@@H](C)CO)C(=O)CCCn2nncc2CO[C@@H]1CN(C)Cc1cccc2c1OCCCO2`: the cytotoxicity call was “inactive”.

In the case of `C[C@@H]1CN([C@@H](C)CO)C(=O)Cc2cc(NC(=O)Nc3ccc(C(F)(F)F)cc3)ccc2O[C@H]1CN(C)Cc1ccncc1`, the cytotoxicity call is “inactive”.

Consider `C[C@@H]1CCCCO[C@@H](CN(C)Cc2ccc(C(F)(F)F)cc2)[C@@H](C)CN([C@@H](C)CO)C(=O)c2cc(NS(=O)(=O)c3cccs3)ccc2O1`, for which the cytotoxicity call was “active”.

For the compound `O=C(/C=C/c1ccc(O)c(O)c1)O[C@H]([C@H](OC(=O)/C=C/c1ccc(O)c(O)c1)[C@H](OC(=O)/C=C/c1ccc(O)c(O)c1)C(=O)O)[C@@H](OC(=O)/C=C/c1ccc(O)c(O)c1)C(=O)O`, the cytotoxicity call was “inactive”.

With `CC(C)N(C)C(=O)c1cccc(NC(=O)c2ccncc2)c1OCCCN(C)Cc1ccc(Oc2ccccc2)cc1`, the cytotoxicity call is “inactive”.

For the compound `COc1ccc2c3c(n(c2c1)C)[C@H](CO)N(C[C@]13CN(CC2CCOCC2)C1)C(=O)c1ccc(cc1)F`, the cytotoxicity call is “inactive”.

Consider `O=C(C[C@H]1CC[C@H](NC(=O)Cc2ccccn2)[C@H](CO)O1)NCCc1ccncc1`, for which the cytotoxicity call was “inactive”.

Turning to `C[C@H](CO)N1C[C@H](C)[C@@H](CN(C)C(=O)NC2CCCCC2)Oc2c(NC(=O)Nc3ccc(C(F)(F)F)cc3)cccc2C1=O`, the cytotoxicity call was “active”.

As for `O=C(C[C@@H]1CC[C@H]2[C@@H](COC[C@@H](O)CN2S(=O)(=O)c2ccccc2)O1)N1CCc2ccccc2C1`, the cytotoxicity call is “inactive”.

For the compound `Cn1c(=O)c2[nH]cnc2n(C)c1=O.NCCN`, the cytotoxicity call was “inactive”.

As to `C[C@@H]1CN([C@H](C)CO)C(=O)c2cccc(NC(=O)c3ccc(-c4nccs4)cc3)c2O[C@@H]1CN(C)Cc1ccc(C(=O)Nc2ccccc2N)cc1`, the cytotoxicity call was “active”.

Turning to `Cc1ccc(S(=O)(=O)Nc2ccc3c(c2)C(=O)N([C@@H](C)CO)C[C@@H](C)[C@@H](CN(C)S(=O)(=O)c2ccc(Cl)cc2)OCCCC[C@H](C)O3)cc1`, the cytotoxicity call was “inactive”.

For `CCS(=O)(=O)N1C[C@]2(C1)CN([C@@H](CO)c1[nH]c3cc(ccc3c12)OC)S(=O)(=O)c1cccc(c1)OC`, the cytotoxicity call was “inactive”.

As for `CCCN(C)C[C@@H]1OCCCC[C@@H](C)Oc2ccc(NC(=O)NC3CCCCC3)cc2C(=O)N([C@H](C)CO)C[C@@H]1C`, the cytotoxicity call was “active”.

For the compound `C[C@@H]1CN([C@H](C)CO)C(=O)c2cc(NC(=O)C3CC3)ccc2O[C@@H]1CN(C)S(=O)(=O)c1cn(C)cn1`, the cytotoxicity call was “inactive”.

As for `COc1ccc2c(-c3ccc(Cl)cc3)c(C)oc2c1`, the cytotoxicity call was “active”.

For `C[C@@H]1CN([C@H](C)CO)C(=O)c2cc(NC(=O)Nc3ccc(F)cc3)ccc2O[C@@H](C)CCCCO[C@H]1CN(C)S(=O)(=O)c1ccc(Cl)cc1`, the cytotoxicity call is “active”.

Consider `C[C@@H]1CN([C@@H](C)CO)S(=O)(=O)c2ccc(C#CC3CC3)cc2O[C@H]1CN(C)C(=O)C1CCCCC1`, for which the cytotoxicity call was “inactive”.

Turning to `COc1cccc(C(=O)Nc2ccc3c(c2)C(=O)N(C)[C@H]2CC[C@@H](CC(=O)NCCCN4CCOCC4)O[C@@H]2CO3)c1`, the cytotoxicity call was “inactive”.

Turning to `C=CC[C@@H](CC(=O)N(CCO)Cc1ccccc1)C(=O)N[C@@H](COC(=O)[C@@H](CC=C)Cc1ccc(F)cc1)Cc1c[nH]c2ccccc12`, the cytotoxicity call was “inactive”.

In the case of `O=C1CN(S(=O)(=O)Cc2ccccc2)C[C@@H]2[C@H](c3ccc(C#Cc4cccc(F)c4)cc3)[C@H](CO)N12`, the cytotoxicity call is “active”.

Turning to `C[C@H]1CN([C@@H](C)CO)C(=O)Cc2cc(NC(=O)Nc3ccc(Cl)c(Cl)c3)ccc2O[C@H]1CN(C)S(=O)(=O)c1ccc(Cl)cc1`, the cytotoxicity call is “active”.

On to `CC1(C)CCC(CN2CCN(c3ccc(C(=O)NS(=O)(=O)c4ccc(NCC5CCOCC5)c([N+](=O)[O-])c4)c(Oc4cnc5[nH]ccc5c4)c3)CC2)=C(c2ccc(Cl)cc2)C1`, for which the cytotoxicity call was “inactive”.

Consider `O=C(C[C@@H]1CC[C@@H](NC(=O)CN2CCOCC2)[C@H](CO)O1)NCCc1ccccc1`, for which the cytotoxicity call is “inactive”.

On to `Nc1nc(Cl)nc(Cl)n1`, for which the cytotoxicity call is “inactive”.

For the compound `C[C@H]1CN([C@@H](C)CO)C(=O)Cc2cc(NC(=O)Nc3ccccc3)ccc2O[C@H]1CN(C)S(=O)(=O)c1cn(C)cn1`, the cytotoxicity call was “inactive”.

Take `COc1ccc2c(c1)OCC(Cc1ccc(OC)c(OC)c1)C2=O` (configuration not stated): the cytotoxicity call is “active”.

For the compound `C[C@@H]1CN([C@H](C)CO)C(=O)Cc2cc(NS(=O)(=O)c3cccs3)ccc2O[C@@H]1CN(C)CC1CC1`, the cytotoxicity call was “inactive”.

As to `C[C@H](CO)N1C[C@H](C)[C@@H](CN(C)C(=O)Nc2ccc(F)cc2)OCCCC[C@H](C)Oc2ccc(NC(=O)Nc3ccc(C(F)(F)F)cc3)cc2C1=O`, the cytotoxicity call was “inactive”.

For the compound `O=C(CN1CCOCC1)NCC[C@H]1CC[C@@H](NS(=O)(=O)c2ccc(F)cc2)[C@H](CO)O1`, the cytotoxicity call is “inactive”.

For `COc1ccc([C@@H]([C@H](Cc2ccccc2)OC(C)=O)N2C[C@@H](CC(=O)N(C)C)[C@@H]3C(=NO[C@H]3c3ccccc3)[C@@H]2Cc2ccccc2)cc1`, the cytotoxicity call is “inactive”.
